How the values were obtained:
[1] = molecular target: T1, Serine/threonine-protein kinase D2 (Homo sapiens) (UniProt Q9BZL6); details: at 1 µM;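 note: mean value of PRKD2 inhibition, from the GSK PKIS screening panel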
T1 sequence (whole entry): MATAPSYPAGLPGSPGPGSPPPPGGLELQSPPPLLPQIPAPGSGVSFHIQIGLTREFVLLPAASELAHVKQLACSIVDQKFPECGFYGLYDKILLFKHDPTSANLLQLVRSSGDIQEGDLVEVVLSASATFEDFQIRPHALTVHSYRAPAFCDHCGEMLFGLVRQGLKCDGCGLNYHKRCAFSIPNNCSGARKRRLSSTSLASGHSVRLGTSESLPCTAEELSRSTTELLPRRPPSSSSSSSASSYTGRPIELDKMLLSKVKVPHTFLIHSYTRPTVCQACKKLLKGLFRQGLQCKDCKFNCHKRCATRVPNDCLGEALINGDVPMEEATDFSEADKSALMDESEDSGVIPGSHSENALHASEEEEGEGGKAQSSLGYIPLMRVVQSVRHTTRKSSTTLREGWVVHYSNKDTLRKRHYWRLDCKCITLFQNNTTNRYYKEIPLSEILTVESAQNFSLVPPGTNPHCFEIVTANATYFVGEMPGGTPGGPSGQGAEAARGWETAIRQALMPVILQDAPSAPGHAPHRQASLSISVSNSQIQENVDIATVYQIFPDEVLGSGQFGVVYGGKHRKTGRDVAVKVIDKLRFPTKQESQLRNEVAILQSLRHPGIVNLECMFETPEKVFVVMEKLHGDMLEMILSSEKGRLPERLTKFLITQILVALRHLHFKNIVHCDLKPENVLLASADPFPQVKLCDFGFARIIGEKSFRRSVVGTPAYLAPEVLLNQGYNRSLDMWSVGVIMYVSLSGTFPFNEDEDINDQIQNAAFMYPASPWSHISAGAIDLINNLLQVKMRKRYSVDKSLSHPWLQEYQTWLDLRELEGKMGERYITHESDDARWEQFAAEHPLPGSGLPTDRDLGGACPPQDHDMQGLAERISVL

[2] = molecular target: T2, Serine/threonine-protein kinase D3 (Homo sapiens) (UniProt O94806); details: at 0.1 µM
T2 sequence (whole entry): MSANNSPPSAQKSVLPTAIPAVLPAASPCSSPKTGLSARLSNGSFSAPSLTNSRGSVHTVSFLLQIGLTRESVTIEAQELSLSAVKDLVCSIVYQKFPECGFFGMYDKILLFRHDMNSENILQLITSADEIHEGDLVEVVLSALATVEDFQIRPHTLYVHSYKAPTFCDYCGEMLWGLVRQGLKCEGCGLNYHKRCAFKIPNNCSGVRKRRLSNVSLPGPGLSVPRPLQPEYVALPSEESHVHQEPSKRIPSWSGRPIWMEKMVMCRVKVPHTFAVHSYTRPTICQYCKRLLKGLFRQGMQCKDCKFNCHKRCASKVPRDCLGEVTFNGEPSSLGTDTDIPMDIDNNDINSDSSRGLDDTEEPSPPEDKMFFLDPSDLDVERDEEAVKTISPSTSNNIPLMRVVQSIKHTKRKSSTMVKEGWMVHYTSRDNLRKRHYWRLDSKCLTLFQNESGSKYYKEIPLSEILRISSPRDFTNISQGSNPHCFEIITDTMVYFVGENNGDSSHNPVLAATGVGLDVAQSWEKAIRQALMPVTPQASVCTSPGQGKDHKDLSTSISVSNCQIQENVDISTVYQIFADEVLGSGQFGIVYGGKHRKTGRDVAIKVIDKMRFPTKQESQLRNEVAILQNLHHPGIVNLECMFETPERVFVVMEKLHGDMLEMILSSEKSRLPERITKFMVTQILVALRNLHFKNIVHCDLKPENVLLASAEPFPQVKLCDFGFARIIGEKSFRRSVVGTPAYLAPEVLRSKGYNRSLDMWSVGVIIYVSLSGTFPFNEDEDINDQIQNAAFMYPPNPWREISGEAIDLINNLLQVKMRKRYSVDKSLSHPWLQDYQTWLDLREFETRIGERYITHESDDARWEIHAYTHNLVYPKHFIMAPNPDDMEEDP

[3] = molecular target: T2, Serine/threonine-protein kinase D3 (Homo sapiens); details: at 1 µM
[4] = molecular target: T3, cGMP-dependent protein kinase 1 (Homo sapiens) (UniProt Q13976); details: at 0.1 µM
T3 sequence (whole entry): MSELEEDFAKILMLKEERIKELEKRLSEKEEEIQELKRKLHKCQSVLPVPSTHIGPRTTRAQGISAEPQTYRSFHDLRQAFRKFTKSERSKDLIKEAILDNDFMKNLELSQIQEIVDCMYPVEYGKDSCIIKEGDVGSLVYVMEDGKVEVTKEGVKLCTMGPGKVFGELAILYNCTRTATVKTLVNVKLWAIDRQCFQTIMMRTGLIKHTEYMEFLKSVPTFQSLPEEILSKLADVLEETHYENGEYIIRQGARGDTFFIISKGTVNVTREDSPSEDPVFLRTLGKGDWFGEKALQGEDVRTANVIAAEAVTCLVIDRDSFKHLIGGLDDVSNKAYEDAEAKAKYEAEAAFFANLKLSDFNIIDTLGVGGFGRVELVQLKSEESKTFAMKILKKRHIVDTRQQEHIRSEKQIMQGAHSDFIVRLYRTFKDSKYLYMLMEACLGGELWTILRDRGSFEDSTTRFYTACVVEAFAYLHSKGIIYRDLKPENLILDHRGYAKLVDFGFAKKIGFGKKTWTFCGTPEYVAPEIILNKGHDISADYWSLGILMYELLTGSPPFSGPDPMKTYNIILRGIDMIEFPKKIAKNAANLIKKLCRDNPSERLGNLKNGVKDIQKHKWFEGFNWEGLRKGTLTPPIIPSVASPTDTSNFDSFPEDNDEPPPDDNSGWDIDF

[5] = molecular target: T3, cGMP-dependent protein kinase 1 (Homo sapiens); details: at 1 µM
[6] = molecular target: T4, cGMP-dependent protein kinase 2 (Homo sapiens) (UniProt Q13237); details: at 0.1 µM
T4 sequence (whole entry): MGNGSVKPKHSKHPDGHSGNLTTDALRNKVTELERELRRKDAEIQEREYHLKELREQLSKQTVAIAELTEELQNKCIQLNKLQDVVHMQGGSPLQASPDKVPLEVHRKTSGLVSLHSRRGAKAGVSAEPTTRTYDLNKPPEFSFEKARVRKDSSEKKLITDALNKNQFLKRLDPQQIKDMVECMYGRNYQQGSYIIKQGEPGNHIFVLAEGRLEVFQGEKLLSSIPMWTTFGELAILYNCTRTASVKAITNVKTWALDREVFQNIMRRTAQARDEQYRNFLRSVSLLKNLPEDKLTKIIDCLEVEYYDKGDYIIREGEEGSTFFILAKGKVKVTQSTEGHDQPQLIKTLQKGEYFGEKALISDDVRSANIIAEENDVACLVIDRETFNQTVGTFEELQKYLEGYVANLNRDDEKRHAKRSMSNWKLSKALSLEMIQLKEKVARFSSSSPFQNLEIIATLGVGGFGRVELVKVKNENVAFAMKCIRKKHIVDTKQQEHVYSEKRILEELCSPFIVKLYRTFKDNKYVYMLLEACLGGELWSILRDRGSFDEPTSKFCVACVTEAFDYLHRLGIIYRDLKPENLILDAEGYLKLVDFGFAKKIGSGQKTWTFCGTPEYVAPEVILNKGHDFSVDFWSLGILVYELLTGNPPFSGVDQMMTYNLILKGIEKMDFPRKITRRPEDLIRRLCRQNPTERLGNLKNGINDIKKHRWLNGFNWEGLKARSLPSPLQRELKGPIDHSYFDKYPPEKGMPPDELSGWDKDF

[7] = molecular target: T4, cGMP-dependent protein kinase 2 (Homo sapiens); details: at 1 µM
[8] = molecular target: T5, cAMP-dependent protein kinase catalytic subunit PRKX (Homo sapiens) (UniProt P51817); details: at 0.1 µM
T5 sequence (whole entry): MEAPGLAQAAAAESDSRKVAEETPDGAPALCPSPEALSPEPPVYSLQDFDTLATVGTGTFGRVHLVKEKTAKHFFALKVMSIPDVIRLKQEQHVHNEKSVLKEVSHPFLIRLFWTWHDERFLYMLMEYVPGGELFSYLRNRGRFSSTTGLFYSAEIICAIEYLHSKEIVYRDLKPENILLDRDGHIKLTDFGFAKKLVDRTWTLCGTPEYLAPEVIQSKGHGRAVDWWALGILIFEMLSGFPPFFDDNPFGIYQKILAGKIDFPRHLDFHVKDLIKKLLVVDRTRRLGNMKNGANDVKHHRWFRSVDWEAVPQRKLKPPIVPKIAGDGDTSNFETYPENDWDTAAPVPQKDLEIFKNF

[9] = molecular target: T5, cAMP-dependent protein kinase catalytic subunit PRKX (Homo sapiens); details: at 1 µM
[10] = molecular target: Rho-associated protein kinase 1 (Homo sapiens) (UniProt Q13464); details: at 0.1 µM
[11] = molecular target: Rho-associated protein kinase 1 (Homo sapiens) (UniProt Q13464); details: at 1 µM
[12] = molecular target: Rho-associated protein kinase 2 (Homo sapiens) (UniProt O75116); details: at 0.1 µM
[13] = molecular target: Rho-associated protein kinase 2 (Homo sapiens) (UniProt O75116); details: at 1 µM
[14] = molecular target: Ribosomal protein S6 kinase alpha-1 (Homo sapiens) (UniProt Q15418); details: at 0.1 µM
[15] = molecular target: Ribosomal protein S6 kinase alpha-1 (Homo sapiens) (UniProt Q15418); details: at 1 µM
[16] = molecular target: Ribosomal protein S6 kinase alpha-3 (Homo sapiens) (UniProt P51812); details: at 0.1 µM
[17] = molecular target: Ribosomal protein S6 kinase alpha-3 (Homo sapiens) (UniProt P51812); details: at 1 µM
[18] = molecular target: Ribosomal protein S6 kinase alpha-2 (Homo sapiens) (UniProt Q15349); details: at 0.1 µM
[19] = molecular target: Ribosomal protein S6 kinase alpha-2 (Homo sapiens) (UniProt Q15349); details: at 1 µM
[20] = molecular target: Ribosomal protein S6 kinase alpha-6 (Homo sapiens) (UniProt Q9UK32); details: at 0.1 µM;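 note: reported value is the mean inhibition of RSK4, from the GSK PKIS kinase inhibitor screen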
Sequence of Ribosomal protein S6 kinase alpha-6 (Homo sapiens) (Q9UK32 whole entry): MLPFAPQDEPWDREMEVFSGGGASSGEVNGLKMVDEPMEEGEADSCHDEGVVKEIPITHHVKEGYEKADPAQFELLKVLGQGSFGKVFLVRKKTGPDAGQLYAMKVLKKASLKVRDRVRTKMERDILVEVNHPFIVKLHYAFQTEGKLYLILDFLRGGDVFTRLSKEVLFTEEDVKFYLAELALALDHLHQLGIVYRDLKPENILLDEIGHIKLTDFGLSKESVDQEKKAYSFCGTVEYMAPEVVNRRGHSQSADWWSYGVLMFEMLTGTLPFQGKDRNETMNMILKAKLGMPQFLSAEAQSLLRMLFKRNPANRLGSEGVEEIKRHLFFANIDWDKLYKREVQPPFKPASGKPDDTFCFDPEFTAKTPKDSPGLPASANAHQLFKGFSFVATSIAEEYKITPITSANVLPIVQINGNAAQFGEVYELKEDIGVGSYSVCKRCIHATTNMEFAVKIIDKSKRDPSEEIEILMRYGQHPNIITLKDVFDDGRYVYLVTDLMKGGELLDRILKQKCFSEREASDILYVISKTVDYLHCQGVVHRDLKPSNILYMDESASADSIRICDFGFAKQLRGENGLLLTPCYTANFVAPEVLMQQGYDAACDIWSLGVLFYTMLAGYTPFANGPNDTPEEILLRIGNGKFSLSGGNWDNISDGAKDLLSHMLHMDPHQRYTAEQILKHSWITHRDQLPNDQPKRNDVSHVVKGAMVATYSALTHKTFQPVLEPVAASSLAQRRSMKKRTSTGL

Sequence of Rho-associated protein kinase 2 (Homo sapiens) (O75116 whole entry, looked up): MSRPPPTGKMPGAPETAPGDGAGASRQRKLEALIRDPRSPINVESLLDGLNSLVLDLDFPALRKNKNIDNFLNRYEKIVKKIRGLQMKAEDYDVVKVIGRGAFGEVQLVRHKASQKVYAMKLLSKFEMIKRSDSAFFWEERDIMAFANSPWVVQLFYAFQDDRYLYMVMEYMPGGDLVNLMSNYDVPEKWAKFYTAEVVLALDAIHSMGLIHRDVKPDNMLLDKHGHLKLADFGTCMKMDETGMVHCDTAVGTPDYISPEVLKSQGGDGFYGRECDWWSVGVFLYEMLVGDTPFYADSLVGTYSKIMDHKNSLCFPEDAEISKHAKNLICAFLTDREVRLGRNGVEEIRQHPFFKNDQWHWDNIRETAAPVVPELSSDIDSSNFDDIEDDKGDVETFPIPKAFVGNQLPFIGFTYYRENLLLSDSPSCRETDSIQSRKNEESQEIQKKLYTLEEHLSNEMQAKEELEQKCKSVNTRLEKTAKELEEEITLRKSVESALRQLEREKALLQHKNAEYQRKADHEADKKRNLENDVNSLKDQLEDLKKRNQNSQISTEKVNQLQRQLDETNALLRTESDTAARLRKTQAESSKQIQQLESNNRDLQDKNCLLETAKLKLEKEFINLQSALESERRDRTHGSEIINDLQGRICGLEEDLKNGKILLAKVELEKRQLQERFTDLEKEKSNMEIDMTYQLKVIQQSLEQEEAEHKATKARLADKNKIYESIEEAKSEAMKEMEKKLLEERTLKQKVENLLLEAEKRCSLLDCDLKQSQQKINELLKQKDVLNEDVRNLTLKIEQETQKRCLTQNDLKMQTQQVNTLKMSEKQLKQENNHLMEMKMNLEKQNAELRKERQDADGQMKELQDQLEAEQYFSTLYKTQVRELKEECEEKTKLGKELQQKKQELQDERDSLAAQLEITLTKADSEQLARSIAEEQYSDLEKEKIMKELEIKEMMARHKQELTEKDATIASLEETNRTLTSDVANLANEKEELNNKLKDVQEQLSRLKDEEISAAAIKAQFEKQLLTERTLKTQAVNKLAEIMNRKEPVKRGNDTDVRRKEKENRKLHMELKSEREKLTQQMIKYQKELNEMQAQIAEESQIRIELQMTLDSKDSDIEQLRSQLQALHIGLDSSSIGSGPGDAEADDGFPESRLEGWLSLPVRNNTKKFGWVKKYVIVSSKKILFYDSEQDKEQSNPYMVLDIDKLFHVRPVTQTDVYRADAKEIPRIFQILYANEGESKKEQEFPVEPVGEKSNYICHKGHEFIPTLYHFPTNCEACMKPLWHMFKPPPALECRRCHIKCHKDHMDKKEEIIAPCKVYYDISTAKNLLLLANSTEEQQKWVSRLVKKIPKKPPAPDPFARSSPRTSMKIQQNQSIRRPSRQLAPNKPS
Sequence of Ribosomal protein S6 kinase alpha-2 (Homo sapiens) (Q15349 whole entry): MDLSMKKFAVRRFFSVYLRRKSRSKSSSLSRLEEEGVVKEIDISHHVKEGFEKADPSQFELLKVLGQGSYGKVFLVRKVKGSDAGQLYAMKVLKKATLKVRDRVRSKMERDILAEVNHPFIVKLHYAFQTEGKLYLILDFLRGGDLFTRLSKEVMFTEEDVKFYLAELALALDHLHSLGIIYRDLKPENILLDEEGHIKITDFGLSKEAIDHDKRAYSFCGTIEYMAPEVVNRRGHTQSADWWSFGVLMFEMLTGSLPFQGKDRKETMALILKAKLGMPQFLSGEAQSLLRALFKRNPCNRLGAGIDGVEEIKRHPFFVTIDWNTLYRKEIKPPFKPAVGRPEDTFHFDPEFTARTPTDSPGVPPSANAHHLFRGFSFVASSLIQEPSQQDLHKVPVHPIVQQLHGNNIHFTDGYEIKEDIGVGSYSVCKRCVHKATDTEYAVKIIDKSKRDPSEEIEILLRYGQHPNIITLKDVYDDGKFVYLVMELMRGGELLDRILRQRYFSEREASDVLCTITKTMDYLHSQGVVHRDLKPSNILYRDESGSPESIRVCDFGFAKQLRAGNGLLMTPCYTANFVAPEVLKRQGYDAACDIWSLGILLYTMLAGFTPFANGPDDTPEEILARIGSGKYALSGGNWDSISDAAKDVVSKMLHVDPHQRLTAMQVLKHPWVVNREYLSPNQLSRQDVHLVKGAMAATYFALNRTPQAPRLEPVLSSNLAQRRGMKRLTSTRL
Sequence of Rho-associated protein kinase 1 (Homo sapiens) (Q13464 2-1354 limits assumed): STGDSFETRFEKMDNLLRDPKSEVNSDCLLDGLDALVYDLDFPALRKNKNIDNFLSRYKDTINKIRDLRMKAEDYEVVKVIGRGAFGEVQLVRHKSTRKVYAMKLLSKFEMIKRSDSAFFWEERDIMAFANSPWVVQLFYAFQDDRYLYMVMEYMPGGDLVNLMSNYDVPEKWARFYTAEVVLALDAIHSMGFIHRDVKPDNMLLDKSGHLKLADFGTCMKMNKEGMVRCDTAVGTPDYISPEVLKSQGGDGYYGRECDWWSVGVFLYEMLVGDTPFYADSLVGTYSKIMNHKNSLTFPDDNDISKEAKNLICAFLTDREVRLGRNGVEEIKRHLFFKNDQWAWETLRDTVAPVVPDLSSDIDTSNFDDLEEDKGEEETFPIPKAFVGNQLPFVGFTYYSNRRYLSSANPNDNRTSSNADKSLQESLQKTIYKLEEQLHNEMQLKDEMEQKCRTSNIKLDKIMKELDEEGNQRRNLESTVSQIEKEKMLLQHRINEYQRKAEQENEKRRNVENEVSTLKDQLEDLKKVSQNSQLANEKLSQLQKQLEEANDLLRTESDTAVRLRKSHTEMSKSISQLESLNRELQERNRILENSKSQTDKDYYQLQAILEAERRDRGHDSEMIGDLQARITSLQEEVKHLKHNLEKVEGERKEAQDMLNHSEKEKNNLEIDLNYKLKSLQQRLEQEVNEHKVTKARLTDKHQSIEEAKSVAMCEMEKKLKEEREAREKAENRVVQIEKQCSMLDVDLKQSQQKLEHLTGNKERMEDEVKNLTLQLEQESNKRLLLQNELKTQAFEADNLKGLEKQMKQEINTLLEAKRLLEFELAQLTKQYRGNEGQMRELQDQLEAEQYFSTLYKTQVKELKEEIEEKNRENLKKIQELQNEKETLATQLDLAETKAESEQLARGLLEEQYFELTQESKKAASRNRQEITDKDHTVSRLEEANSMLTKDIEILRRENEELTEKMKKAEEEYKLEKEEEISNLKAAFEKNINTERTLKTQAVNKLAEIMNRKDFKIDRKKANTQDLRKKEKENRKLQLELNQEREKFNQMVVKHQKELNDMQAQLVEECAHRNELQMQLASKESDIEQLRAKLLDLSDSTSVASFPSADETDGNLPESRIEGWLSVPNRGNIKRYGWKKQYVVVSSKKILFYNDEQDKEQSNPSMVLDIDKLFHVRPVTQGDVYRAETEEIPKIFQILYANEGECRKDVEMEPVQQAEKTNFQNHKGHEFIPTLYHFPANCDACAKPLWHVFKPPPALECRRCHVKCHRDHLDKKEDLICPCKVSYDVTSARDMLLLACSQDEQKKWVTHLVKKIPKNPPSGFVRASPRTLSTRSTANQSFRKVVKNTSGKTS
Sequence of Ribosomal protein S6 kinase alpha-3 (Homo sapiens) (P51812 whole entry): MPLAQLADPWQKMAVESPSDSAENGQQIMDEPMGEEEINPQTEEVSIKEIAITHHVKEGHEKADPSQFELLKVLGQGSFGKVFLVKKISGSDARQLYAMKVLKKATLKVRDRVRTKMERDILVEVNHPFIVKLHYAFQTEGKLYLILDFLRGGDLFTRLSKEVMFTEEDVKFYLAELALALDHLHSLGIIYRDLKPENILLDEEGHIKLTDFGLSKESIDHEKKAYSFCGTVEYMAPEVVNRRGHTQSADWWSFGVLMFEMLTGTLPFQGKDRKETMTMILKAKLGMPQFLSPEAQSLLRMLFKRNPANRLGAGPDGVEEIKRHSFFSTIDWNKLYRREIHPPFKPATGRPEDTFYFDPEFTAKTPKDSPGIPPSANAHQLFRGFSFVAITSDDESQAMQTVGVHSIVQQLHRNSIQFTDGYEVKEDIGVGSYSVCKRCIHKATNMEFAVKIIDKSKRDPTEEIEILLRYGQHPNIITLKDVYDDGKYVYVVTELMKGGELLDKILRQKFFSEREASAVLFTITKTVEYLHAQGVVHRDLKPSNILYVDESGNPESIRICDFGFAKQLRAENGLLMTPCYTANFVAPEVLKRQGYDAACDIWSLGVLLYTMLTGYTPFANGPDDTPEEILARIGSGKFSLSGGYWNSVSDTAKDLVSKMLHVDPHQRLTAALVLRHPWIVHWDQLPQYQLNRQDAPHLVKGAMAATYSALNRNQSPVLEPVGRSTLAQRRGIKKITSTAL

Structure (SMILES)	inhibition [1]	inhibition [2]	inhibition [3]	inhibition [4]	inhibition [5]	inhibition [6]	inhibition [7]	inhibition [8]	inhibition [9]	inhibition [10]	inhibition [11]	inhibition [12]	inhibition [13]	inhibition [14]	inhibition [15]	inhibition [16]	inhibition [17]	inhibition [18]	inhibition [19]	inhibition [20]
C[C@@H](Oc1cc(-n2cnc3ccc(OCC4CCN(C)CC4)cc32)sc1C(N)=O)c1ccccc1C(F)(F)F	22.1%	-0.13%	16.9%	-2.23%	0.25%	-1.61%	0.31%	-0.03%	-1.15%	0.29%	12%	1.51%	12%	5.1%	32.7%	11.8%	52%	3.14%	30.9%	13.2%
CCS(=O)(=O)c1ccc(OC)c(Nc2ncc(-c3cccc(OC)c3)o2)c1	3.71%	3.28%	3.64%	1.45%	2.34%	0.25%	2.95%	0.28%	-2.35%	0.26%	2.35%	0.89%	1.18%	0.6%	4.04%	-0.45%	0.81%	1.33%	4.86%	-0.11%
CN(C)C(=O)O[C@H]1CN[C@H](C#Cc2cc3ncnc(Nc4ccc(OCc5cccc(F)c5)c(Cl)c4)c3s2)C1	1.92%	2.56%	2.75%	2.24%	6.88%	-0.06%	5.82%	1.35%	3.67%	1.82%	4.25%	2.11%	2.54%	1.95%	2.1%	0.75%	1.6%	0.37%	3.74%	0.96%
COc1cc(/C=N/Nc2ncnc3c2cnn3C(C)C)ccc1O	1.41%	1.37%	1.6%	3.26%	3.14%	0.71%	2.16%	0.57%	0.81%	0.31%	4.3%	0.86%	2.83%	10.4%	1.08%	0.95%	1.27%	1.98%	2.99%	1.4%
Nc1nccc(C#Cc2cncnc2Nc2ccc(OCc3cccc(F)c3)c(Cl)c2)n1	5.62%	5.15%	5.74%	2.37%	5.43%	1.99%	7.43%	0.49%	-0.22%	0.91%	3.74%	2.53%	4.22%	1.3%	2.85%	0.4%	0.81%	2.21%	2.85%	0.59%
NS(=O)(=O)c1ccc(NC=C2C(=O)Nc3ccc4ncsc4c32)cc1	79%	19.4%	76.3%	6.31%	28.6%	18.4%	61.7%	2.2%	12.2%	15.5%	55.1%	27.4%	69.4%	15.1%	53.4%	17.7%	57.1%	34.3%	80.5%	29.3%

— ChEMBL document CHEMBL1961873, “Compounds: GSK PKIS; Assays: Nanosyn kinase panel” (2012)
